Common to all, as to test: DAPPL (digital affinity profiling via proximity ligation, sequencing); 10 mM Tris-HCl pH 7.5, 50 mM NaCl, 1 mM DTT, 4% glycerol, room temperature, 30 min; GST-TFs on glutathione beads, 16-mer random dsDNA library, 0.1% formaldehyde crosslink after washing; high values mean tight binding
For test [1], the target named is HSF1 (Homo sapiens, UniProt Q00613 1-529). The conditions noted are these: protein: recombinant; tags: N-terminal GST; chain copies: 3; dsDNA, one strand shown. Summed up: (§1)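 Human transcription factors fused to GST were expressed in yeast, captured on glutathione beads, given DNA barcodes and pooled with a GST-only negative control. Pools were incubated with 200 nmole of a 16-mer random double-stranded DNA library in Tris/NaCl/DTT/glycerol buffer at room temperature for 30 min. They were then washed, crosslinked with 0.1% formaldehyde, proximity-ligated (BsaI/T4 ligase, 1 h, 37 °C), PCR-amplified and sequenced on an Illumina NextSeq500. Binding signal is each 6-mer's read frequency for a factor divided by its frequency for the GST control.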
Sequence of HSF1 (Q00613 whole entry, the tested form may be a part): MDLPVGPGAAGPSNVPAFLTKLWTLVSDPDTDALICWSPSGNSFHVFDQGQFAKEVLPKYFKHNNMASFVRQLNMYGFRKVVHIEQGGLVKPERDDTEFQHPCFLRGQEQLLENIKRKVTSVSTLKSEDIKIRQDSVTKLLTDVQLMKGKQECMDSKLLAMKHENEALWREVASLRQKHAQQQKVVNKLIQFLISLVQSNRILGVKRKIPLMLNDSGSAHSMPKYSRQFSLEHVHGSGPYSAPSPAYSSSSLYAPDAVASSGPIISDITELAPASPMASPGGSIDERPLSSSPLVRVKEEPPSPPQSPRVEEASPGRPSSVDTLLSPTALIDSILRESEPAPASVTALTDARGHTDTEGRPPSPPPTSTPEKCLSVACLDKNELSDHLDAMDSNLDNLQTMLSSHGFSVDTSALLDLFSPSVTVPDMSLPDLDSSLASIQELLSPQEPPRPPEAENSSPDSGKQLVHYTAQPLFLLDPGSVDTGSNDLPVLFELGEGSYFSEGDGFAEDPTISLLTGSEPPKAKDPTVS

Test [2] concerns the target T1, ELK1 (Homo sapiens, UniProt P19419 1-428).
T1 sequence: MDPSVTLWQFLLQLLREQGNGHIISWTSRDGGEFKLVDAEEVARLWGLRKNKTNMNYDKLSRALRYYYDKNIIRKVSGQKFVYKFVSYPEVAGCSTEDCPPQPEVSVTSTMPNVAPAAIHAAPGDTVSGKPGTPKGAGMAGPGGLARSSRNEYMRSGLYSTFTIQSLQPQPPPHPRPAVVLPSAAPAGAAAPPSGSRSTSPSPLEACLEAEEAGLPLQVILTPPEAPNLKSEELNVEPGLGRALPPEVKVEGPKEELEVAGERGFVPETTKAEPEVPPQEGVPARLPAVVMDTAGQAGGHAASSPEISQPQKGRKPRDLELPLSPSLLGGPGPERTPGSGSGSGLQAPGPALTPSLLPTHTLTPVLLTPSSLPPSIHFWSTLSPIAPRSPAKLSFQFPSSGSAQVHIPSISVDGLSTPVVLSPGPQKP
The conditions noted are these: protein: recombinant; tags: N-terminal GST; dsDNA, one strand shown. Summed up:
as §1

For test [3], the target named is T2, ERG (Homo sapiens, UniProt P11308 1-479).
T2 sequence: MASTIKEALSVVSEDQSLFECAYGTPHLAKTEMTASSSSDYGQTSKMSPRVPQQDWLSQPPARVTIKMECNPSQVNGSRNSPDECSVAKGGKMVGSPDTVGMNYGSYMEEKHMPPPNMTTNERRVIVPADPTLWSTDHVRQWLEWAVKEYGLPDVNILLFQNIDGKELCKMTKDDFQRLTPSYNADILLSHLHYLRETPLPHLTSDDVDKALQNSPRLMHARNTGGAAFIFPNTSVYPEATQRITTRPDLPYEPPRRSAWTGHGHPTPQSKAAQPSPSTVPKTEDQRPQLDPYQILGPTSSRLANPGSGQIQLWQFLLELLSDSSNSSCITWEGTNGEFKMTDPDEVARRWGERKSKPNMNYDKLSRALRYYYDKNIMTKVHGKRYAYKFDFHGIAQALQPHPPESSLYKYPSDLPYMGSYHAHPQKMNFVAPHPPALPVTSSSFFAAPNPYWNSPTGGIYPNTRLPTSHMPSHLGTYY
The following applies: protein: recombinant; tags: N-terminal GST; dsDNA, one strand shown. In short, it runs like this:
as §1

Test [4] has as its target T3, EHF (Homo sapiens, UniProt Q9NZC4 1-300).
T3 sequence: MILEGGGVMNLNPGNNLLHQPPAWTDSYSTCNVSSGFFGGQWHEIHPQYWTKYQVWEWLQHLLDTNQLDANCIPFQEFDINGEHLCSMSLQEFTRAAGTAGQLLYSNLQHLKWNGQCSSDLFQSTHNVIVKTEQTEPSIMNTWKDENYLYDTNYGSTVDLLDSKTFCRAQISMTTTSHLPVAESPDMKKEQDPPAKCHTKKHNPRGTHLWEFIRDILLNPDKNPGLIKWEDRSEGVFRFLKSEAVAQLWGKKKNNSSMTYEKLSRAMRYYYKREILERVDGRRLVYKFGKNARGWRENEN
The conditions noted are these: protein: recombinant; tags: N-terminal GST; dsDNA, one strand shown. Summed up: as §1

The target of test [5] is T4, ELK3 (Homo sapiens, UniProt P41970 1-407).
T4 sequence: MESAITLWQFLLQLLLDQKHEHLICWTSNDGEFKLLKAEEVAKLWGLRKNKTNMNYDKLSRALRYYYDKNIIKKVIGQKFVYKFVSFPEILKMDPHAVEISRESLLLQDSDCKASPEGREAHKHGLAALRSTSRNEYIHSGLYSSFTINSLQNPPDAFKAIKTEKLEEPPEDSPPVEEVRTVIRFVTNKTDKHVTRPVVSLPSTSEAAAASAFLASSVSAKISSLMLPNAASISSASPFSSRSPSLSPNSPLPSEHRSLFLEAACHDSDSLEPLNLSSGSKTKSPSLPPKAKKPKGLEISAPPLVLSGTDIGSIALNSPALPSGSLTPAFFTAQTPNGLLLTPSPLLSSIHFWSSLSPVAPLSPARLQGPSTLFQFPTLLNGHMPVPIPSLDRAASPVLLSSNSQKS
The following applies: protein: recombinant; tags: N-terminal GST; dsDNA, one strand shown. In short, it runs like this: as §1

Test [6] deals with T5, SPIC (Homo sapiens, UniProt Q8N5J4 1-248).
T5 sequence: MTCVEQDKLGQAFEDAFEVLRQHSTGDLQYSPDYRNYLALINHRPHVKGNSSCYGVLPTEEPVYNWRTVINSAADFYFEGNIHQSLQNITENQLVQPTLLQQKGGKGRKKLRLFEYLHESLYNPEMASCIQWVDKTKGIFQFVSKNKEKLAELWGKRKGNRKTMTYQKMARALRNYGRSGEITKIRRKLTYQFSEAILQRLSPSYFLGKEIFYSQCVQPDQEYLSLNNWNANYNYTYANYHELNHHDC
The following applies: protein: recombinant; tags: N-terminal GST; dsDNA, one strand shown. In short, it runs like this:
as §1

The target of test [7] is ELF4 (Homo sapiens, UniProt Q99607 1-663). The conditions noted are these: protein: recombinant; tags: N-terminal GST; dsDNA, one strand shown. In short, it runs like this:
as §1

Test [8] addresses T6, ETV2 (Homo sapiens, UniProt O00321 1-342).
T6 sequence: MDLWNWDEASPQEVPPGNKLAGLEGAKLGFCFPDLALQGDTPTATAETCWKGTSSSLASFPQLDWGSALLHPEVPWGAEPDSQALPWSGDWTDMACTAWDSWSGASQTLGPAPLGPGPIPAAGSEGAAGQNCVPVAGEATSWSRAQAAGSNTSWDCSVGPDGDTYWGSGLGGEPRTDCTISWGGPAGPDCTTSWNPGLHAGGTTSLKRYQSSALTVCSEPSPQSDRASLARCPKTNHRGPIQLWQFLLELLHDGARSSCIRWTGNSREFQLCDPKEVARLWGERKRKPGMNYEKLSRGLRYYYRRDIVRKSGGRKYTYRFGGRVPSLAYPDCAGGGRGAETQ
The following applies: protein: recombinant; tags: N-terminal GST; dsDNA, one strand shown. Summed up:
as §1

In test [9] the target is T7, ELF3 (Homo sapiens, UniProt P78545 1-371).
T7 sequence: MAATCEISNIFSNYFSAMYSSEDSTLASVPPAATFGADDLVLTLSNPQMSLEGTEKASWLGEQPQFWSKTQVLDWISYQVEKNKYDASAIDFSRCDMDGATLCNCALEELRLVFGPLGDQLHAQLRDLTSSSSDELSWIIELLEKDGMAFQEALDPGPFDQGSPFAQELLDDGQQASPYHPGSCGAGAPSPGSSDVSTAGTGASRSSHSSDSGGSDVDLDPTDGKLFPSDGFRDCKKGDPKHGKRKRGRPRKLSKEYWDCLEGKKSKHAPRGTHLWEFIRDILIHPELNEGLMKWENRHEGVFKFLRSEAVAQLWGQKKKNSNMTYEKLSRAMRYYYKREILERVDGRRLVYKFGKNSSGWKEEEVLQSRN
The conditions noted are these: protein: recombinant; tags: N-terminal GST; dsDNA, one strand shown. In short, it runs like this:
as §1

Test [10] deals with ETV1 (Homo sapiens, UniProt P50549 1-477). The following applies: protein: recombinant; tags: N-terminal GST; dsDNA, one strand shown. Summed up:
as §1

The target of test [11] is T8, ETV3L (Homo sapiens, UniProt Q6ZN32 1-361).
T8 sequence: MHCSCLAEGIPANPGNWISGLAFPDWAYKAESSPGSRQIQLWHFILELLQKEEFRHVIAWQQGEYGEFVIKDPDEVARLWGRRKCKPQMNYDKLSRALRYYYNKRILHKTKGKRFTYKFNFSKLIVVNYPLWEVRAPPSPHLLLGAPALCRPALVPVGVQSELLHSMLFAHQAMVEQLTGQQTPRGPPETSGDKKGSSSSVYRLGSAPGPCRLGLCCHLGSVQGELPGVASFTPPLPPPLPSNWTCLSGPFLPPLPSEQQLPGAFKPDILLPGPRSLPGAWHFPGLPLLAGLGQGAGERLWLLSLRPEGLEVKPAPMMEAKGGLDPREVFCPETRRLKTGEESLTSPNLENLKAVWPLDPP
The conditions noted are these: protein: recombinant; tags: N-terminal GST; dsDNA, one strand shown. Summed up: as §1

This is an account of results in article PMC7862700, “An all-to-all approach to the identification of sequence-specific readers for epigenetic DNA modifications on cytosine”.

Sequence of ETV1 (P50549 whole entry): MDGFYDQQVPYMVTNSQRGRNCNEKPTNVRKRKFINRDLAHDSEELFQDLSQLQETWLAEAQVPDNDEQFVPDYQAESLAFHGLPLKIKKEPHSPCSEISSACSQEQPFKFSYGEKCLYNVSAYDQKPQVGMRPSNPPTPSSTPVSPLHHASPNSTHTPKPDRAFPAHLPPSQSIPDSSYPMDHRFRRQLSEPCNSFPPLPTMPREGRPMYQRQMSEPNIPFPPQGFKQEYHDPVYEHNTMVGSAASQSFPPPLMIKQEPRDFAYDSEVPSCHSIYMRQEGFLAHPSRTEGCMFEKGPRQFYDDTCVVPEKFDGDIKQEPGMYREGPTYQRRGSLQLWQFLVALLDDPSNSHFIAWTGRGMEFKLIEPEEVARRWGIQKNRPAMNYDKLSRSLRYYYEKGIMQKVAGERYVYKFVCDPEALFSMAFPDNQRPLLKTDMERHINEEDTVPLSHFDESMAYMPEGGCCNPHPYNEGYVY
Sequence of ELF4 (Q99607 whole entry): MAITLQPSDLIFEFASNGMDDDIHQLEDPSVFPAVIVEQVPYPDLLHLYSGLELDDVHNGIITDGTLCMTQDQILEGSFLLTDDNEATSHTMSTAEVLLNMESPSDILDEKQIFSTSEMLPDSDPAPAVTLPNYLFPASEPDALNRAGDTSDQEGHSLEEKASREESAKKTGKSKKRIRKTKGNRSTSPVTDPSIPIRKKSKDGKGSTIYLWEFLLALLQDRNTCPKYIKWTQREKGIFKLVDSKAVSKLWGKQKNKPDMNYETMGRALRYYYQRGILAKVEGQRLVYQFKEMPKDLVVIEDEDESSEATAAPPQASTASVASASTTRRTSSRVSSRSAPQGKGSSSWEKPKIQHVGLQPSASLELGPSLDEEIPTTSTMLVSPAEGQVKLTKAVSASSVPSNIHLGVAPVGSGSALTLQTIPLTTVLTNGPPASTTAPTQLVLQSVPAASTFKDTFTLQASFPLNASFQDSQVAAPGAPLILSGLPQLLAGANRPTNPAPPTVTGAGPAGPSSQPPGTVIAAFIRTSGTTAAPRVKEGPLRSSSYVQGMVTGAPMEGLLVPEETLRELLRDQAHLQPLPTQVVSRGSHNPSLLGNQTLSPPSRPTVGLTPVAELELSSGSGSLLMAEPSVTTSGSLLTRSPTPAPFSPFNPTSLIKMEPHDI

As for ACGAGA, in test [1], the binding signal was 1.14 fold enrichment (6-mer frequency, TF over GST control).
On the same count and under the same terms, in the case of GAGAAT it was 1.44 fold enrichment (6-mer frequency, TF over GST control); in that of GGAATG, 1.25 fold enrichment (6-mer frequency, TF over GST control).
Take TGGATC: the binding signal in [2] was 1.01 fold enrichment (6-mer frequency, TF over GST control); in test [3], 1.02 fold enrichment (6-mer frequency, TF over GST control); in [4] it was 1 fold enrichment (6-mer frequency, TF over GST control); in test [5] it was 1.09 fold enrichment (6-mer frequency, TF over GST control); in test [1], 1.16 fold enrichment (6-mer frequency, TF over GST control); in test [6] it was 1.11 fold enrichment (6-mer frequency, TF over GST control). In addition, the binding signal was 1.02 fold enrichment (6-mer frequency, TF over GST control) in test [7]; 1.03 fold enrichment (6-mer frequency, TF over GST control) in test [8]; 1.06 fold enrichment (6-mer frequency, TF over GST control) in test [9]; 1.01 fold enrichment (6-mer frequency, TF over GST control) in test [10]; 1.12 fold enrichment (6-mer frequency, TF over GST control) in test [11].
Take TGTAGA: the binding signal in test [1] was 1.12 fold enrichment (6-mer frequency, TF over GST control); in test [6] it was 1.1 fold enrichment (6-mer frequency, TF over GST control).
CAGAAG: in [1], the binding signal was 1.32 fold enrichment (6-mer frequency, TF over GST control).
